Four compounds from ChEMBL document CHEMBL1157539, “Thousands of chemical starting points for antimalarial lead identification” (Nature, 2010) can be followed below.

Common to all, as to format: functional
The subject of test [1] is Plasmodium falciparum. The test can be described thus: GSK_TCMDC: Inhibition of Plasmodium falciparum 3D7 in whole red blood cells, using parasite LDH activity as an index of growth. Test compounds present at 2uM.
For test [2], the system named is Plasmodium falciparum. In words: GSK_TCMDC: Inhibition of Plasmodium falciparum Dd2 in whole red blood cells, using parasite LDH activity as an index of growth. Test compounds present at 2uM.
Test [3] concerns HepG2. The test can be described thus: GSK_TCMDC: Percent inhibition of human HepG2 cell line. Test compounds present at 10uM.

Usually Inhibition stands for how much of the control response was suppressed.

Take `CC(C)COc1ccc(Cl)cc1Cc1nc(-c2nc3ccc(CN4CCN(C)CC4)cc3[nH]2)co1.Cl`: the Inhibition is on record as 100% in test [1], 57% in test [2] and 5% in test [3].

In the case of `Cc1cc(N/N=C/c2ccccc2[N+](=O)[O-])c2ccc(F)cc2n1`, the Inhibition in test [1] was determined as 100%; in test [2] it was 100%; in test [3], 32%.

`COC(=O)CNC(c1ccccc1)c1cc(Br)ccc1NC(=O)c1ccccc1Br` (configuration not stated): the Inhibition in test [1] was 99%; in test [2], 77%; in test [3] it was 10%.

On to `CCCCCNc1ccnc2cc(Cl)ccc12`, for which the Inhibition in test [1] was determined as 97%; in test [2], 99%; in test [3], 12%.
